According to PubChem BioAssay (Tox21):
Activity calls are given as the source filed them. Calls come from the whole dose curve; as a rule, active = well fitted curve in the direction sought with a large enough effect in the repeat runs; inconclusive = weak or mixed curves; inactive = flat fitted curve, though single readings scatter.

assay: qHTS assay to test for compound auto fluorescence at 535 nm (green) in HEK293 cells (AID 720680); details: green autofluorescence 485/535 nm; series mostly up to 91.3 µM; fluorescence, % of fluorescein: at the top concentration
Source text: U.S. Tox21 Program National Center for Advancing Translational Sciences [NCATS] NIH Chemical Genomics Center [NCGC] U.S. Environmental Protection Agency [EPA] National Institutes of Environmental Health Sciences [NIEHS] National Toxicology Program [NTP] U.S. Food and Drug Administration [FDA] Tox21 Assay Overview: Compound auto fluorescence often interferes with screening of the compound library against various biological targets and signaling pathways. Some of these compounds may have fluorophoric properties. Such properties may interfere with the assay outputs resulting in false positives and/or negatives. To decrease such complications and ensure the compound activities are relevant in terms of biological response, the Tox21 10K compound library was screened for auto fluorescence. From the fluorophores used as reporter signals in our screening assays, the auto fluorescence equivalencies of compounds against three fluorophores have been evaluated: Triamterene, Fluorescein and Rose Bengal sodium for blue, green and red fluorescence, respectively. The fluorescence intensities were measured using Excitation/Emission wavelengths at 405/460nm, 485/535nm and 540/590nm for blue, green and red labels, respectively. This assay includes the green fluorescence data.
Tox21 Assay Protocol Summary: 2,000 HEK293 cells in 5 uL of culture medium containing 10% dialyzed FBS per well were dispensed into black wall/clear bottom 1536-well plates using a Multidrop Combi Dispenser (Thermo Scientific). The assay plates were incubated for 4-5 hr at 37C to allow cell attachment to the well bottom, followed by the transfer of 23 nL compound or DMSO vehicle by a pintool work station (Kalypsys, San Diego, CA). After the assay plates were incubated overnight at 37C and 5% CO2, fluorescence intensities in the assay plates were measured by an Envision (PerkinElmer, Shelton, CT) plate reader using three labels for measuring blue, green and red fluorescence at […] 460, 535 and 590nm respectively.
% is set by controls: 0 for no effect and ±100 for the full control effect.

SMILES | fluorescence, % of fluorescein | outcome
N=C(N)[Se] | -0.0643% (inactive) | 
ClCC1CO1 (stereo not given) |  | inactive
COc1cc(CC(C)N)cc(OC)c1OC (stereo not given) | 0.131% [at 95.7 µM] (inactive) | 
O=C(O)C(Br)(Br)Br | 0.0031% (inactive) | 
COC1=CC(=O)O[C@@H](/C=C/c2ccccc2)C1 | 0.0028% [at 95.7 µM] (inactive) | 
CC(C)(N)Cc1ccc(Cl)cc1 | -0.0418% [at 46 µM] (inactive) | 
COc1ccccc1OC | -0.0077% (inactive) | 
CC[C@H](O)C(C[C@H](C)N(C)C)(c1ccccc1)c1ccccc1 | 0.04% [at 95.7 µM] (inactive) | 
CCOC(=O)C(SP(=S)(OC)OC)c1ccccc1 (stereo not given) | -0.198% (inactive) | 
COc1ccc2c(C(=O)c3ccc(Cl)cc3)c(C)n(CC(=O)O)c2c1 | 0.0002% [at 46 µM] (inactive) | 
CC(C)c1ccc(O)cc1 | 0.0087% (inactive) | 
CN(C)C1CCCCC1 | 0.0124% (inactive) | 
Cc1ccc2cc(C)ccc2c1 | -0.0743% (inactive) | 
C#CCOC(=O)/C=C(C)/C=C/CC(C)CCCC(C)C (stereo not given) | -0.118% (inactive) | 
BrCc1ccc(Br)cc1 | 0.0233% (inactive) | 
CCN(CC)CCOC(=O)C(O)(c1ccccc1)c1ccccc1 | -0.068% [at 46 µM] (inactive) | 
CCCCCCC1CCOC1=O (stereo not given) | 0.0133% (inactive) | 
C=CC1(C)OC(=O)N(c2cc(Cl)cc(Cl)c2)C1=O (stereo not given) |  | inactive
S=C=S |  | inactive
O=C(Cl)C(Cl)(Cl)Cl | 0.0122% (inactive) | 

SMILES | fluorescence, % of fluorescein | outcome
O=C(NC(=O)c1c(F)cccc1F)Nc1cc(Cl)c(F)c(Cl)c1F | -0.0666% (inactive) | 
O=C(Cl)OCc1ccccc1 | 0.0523% (inactive) | 
CN(C)CCc1c[nH]c2cccc(OP(=O)(O)O)c12 | 0.0109% (inactive) | 
C=CCCC#N | -0.0571% (inactive) | 
O=[N+]([O-])CCO | -0.0919% [at 95.7 µM] (inactive) | 
NNC(N)=O | -0.0046% [at 95.7 µM] (inactive) | 
COc1cccc(C=O)c1 | -0.0613% (inactive) | 
CCC1(CC)C(=O)C=CNC1=O | -0.118% [at 46 µM] (inactive) | 
CCC1(c2ccccc2)CCC(=O)NC1=O (stereo not given) | 0.102% [at 46 µM] (inactive) | 
C#CC(C)(C)O | 0.0928% [at 95.7 µM] (inactive) | 
O=c1[nH]oc2c1CCNC2 | 0.0764% [at 46 µM] (inactive) | 
Cc1cc(OC(=O)N(C)C)nn1C(=O)N(C)C | 0.0258% (inactive) | 
C[C@]12C=CC(=O)C=C1CC[C@@H]1[C@@H]2CC[C@@]2(C)[C@H]1CC[C@]2(C)O | 0.0754% [at 46 µM] (inactive) | 
CCCCCCCCBr | 0.0179% (inactive) | 
CS(=O)(=O)Cl | -0.0502% [at 95.7 µM] (inactive) | 
CC(=NC#N)N(C)Cc1ccc(Cl)nc1 | 0.0758% (inactive) | 
ClCOCCl | 0.0214% (inactive) | 
BrCC1CO1 (stereo not given) | -0.0309% (inactive) | 
CCOC(=O)C(Cl)Cc1cc(-n2nc(C)n(C(F)F)c2=O)c(F)cc1Cl (stereo not given) | -0.126% (inactive) | 
CNC(=O)NC(O)C(Cl)(Cl)Cl (stereo not given) | 0.146% [at 46 µM] (inactive) | 
